# Experimental data from ChEMBL document CHEMBL2218924, “A broad activity screen in support of a chemogenomic map for kinase signalling research and drug discovery” (Biochem J, 2013).
# Experiments:
# [1] = target: Ephrin type-A receptor 4 (Homo sapiens) (UniProt P54764); conditions: at 1 µM
# [2] = target: Ephrin type-A receptor 4 (Homo sapiens) (UniProt P54764); conditions: at 10 µM
# [3] = target: Ephrin type-A receptor 5 (Homo sapiens) (UniProt P54756); conditions: at 1 µM
# [4] = target: Ephrin type-A receptor 5 (Homo sapiens) (UniProt P54756); conditions: at 10 µM
# [5] = target: Ephrin type-A receptor 7 (Homo sapiens) (UniProt Q15375); conditions: at 10 µM
# Chain of Ephrin type-A receptor 7 (Homo sapiens) (Q15375 28-998 limits assumed): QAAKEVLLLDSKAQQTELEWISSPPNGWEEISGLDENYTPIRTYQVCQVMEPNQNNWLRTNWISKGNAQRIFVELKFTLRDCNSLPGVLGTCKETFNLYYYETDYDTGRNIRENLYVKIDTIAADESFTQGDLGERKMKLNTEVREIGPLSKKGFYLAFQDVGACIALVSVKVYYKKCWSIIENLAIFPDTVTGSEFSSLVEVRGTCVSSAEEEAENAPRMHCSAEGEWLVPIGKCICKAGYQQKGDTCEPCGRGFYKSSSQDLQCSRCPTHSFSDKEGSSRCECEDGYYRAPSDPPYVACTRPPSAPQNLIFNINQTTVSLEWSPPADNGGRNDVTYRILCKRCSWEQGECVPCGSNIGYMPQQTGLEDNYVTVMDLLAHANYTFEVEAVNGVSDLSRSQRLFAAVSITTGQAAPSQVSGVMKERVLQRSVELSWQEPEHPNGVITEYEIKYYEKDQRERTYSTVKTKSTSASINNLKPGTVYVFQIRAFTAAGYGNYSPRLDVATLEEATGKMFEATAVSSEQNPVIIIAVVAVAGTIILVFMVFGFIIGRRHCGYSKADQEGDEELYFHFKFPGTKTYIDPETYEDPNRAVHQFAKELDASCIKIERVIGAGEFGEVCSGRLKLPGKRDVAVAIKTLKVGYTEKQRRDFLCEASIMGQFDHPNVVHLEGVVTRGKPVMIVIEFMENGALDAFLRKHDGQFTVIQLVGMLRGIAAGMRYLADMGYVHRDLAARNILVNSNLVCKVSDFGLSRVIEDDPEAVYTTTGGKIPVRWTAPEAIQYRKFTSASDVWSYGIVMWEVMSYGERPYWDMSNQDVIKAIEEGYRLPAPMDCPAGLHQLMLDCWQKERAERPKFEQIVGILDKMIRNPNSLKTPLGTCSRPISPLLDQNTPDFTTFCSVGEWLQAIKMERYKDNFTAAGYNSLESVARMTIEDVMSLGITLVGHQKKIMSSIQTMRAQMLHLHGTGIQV
# [6] = target: T1, Ephrin type-B receptor 1 (Homo sapiens) (UniProt P54762); conditions: at 1 µM
# T1 sequence (whole entry): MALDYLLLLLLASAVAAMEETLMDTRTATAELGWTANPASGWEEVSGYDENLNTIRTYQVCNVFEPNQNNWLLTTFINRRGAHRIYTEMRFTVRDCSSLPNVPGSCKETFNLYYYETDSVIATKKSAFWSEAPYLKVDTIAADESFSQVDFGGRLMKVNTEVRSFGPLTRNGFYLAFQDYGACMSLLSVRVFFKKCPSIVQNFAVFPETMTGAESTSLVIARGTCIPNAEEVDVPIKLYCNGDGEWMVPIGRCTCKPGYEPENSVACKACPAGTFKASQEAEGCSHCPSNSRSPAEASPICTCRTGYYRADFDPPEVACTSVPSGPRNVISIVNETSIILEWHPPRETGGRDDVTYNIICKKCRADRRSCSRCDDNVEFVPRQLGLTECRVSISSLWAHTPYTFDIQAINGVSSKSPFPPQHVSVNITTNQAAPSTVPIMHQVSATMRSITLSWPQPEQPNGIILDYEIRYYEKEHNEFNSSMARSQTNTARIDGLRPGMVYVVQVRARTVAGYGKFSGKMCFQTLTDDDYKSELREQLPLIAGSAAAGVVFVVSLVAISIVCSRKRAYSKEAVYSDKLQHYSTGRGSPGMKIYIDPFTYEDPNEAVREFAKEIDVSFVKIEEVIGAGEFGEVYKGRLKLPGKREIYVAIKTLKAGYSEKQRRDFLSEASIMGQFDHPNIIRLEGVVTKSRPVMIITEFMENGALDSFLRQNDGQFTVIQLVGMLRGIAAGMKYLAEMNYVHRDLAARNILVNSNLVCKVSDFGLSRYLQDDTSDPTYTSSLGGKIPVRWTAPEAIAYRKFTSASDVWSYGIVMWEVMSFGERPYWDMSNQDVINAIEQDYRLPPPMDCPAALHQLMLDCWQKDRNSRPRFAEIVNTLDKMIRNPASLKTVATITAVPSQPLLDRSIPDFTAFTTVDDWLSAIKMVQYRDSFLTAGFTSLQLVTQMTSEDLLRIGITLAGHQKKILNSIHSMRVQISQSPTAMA
# [7] = target: T1, Ephrin type-B receptor 1 (Homo sapiens); conditions: at 10 µM
# [8] = target: T2, Ephrin type-B receptor 2 (Homo sapiens) (UniProt P29323); conditions: at 1 µM
# T2 sequence (whole entry): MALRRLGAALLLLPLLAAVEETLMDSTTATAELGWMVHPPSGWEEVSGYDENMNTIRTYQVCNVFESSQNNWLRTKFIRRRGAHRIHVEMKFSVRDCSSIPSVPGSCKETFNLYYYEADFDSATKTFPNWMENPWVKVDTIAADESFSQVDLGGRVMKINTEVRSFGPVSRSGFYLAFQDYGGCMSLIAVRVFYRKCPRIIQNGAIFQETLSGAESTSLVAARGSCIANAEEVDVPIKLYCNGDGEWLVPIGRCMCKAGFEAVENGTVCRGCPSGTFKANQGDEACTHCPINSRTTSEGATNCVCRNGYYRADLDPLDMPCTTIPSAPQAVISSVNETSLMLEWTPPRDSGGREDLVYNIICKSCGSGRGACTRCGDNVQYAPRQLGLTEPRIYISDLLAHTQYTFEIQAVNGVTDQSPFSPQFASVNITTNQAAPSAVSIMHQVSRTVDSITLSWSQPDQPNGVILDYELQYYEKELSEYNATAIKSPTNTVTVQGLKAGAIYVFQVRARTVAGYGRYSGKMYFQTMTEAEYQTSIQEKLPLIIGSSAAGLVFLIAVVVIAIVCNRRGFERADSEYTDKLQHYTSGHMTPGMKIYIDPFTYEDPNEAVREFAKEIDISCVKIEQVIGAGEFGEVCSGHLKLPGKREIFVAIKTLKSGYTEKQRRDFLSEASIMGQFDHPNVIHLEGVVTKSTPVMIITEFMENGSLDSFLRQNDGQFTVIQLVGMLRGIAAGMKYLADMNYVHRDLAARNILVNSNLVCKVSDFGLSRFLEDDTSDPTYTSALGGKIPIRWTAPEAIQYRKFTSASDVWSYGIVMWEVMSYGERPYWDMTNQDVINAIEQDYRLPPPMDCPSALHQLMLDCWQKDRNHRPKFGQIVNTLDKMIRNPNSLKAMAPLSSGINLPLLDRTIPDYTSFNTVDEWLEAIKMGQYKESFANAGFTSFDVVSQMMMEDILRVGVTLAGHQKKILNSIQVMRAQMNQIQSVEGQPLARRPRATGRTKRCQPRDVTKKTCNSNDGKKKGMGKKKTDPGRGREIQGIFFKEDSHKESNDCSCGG
# [9] = target: T2, Ephrin type-B receptor 2 (Homo sapiens); conditions: at 10 µM
# [10] = target: T3, Ephrin type-B receptor 3 (Homo sapiens) (UniProt P54753); conditions: at 1 µM
# T3 sequence (whole entry): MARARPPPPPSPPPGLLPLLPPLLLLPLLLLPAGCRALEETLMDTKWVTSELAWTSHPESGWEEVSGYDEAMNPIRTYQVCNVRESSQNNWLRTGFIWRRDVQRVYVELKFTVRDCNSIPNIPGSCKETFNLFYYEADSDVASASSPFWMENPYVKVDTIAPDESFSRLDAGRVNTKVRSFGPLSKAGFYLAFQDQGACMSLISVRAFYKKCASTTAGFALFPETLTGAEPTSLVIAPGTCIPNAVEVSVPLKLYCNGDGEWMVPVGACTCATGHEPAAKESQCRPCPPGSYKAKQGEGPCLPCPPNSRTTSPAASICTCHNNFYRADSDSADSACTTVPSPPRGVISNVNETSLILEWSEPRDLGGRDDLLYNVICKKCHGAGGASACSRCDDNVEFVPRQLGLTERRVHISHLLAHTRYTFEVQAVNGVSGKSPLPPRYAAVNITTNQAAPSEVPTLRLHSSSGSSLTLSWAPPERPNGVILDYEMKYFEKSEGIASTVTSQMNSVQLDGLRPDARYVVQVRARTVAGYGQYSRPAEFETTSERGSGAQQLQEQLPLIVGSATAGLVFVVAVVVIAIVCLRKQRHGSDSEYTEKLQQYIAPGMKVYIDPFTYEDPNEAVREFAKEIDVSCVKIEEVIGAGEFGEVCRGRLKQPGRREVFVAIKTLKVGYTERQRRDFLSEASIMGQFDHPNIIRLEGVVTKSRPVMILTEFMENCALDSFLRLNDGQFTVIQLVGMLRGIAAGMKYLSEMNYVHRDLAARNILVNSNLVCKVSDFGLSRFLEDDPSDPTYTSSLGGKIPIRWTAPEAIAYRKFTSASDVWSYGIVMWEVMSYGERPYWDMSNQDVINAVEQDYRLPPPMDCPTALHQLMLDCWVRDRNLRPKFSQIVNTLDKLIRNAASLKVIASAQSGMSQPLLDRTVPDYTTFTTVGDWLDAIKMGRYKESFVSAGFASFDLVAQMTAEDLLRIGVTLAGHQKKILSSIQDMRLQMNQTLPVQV
# [11] = target: T3, Ephrin type-B receptor 3 (Homo sapiens); conditions: at 10 µM
# [12] = target: T4, Ephrin type-B receptor 4 (Homo sapiens) (UniProt P54760); conditions: at 10 µM
# T4 sequence (whole entry): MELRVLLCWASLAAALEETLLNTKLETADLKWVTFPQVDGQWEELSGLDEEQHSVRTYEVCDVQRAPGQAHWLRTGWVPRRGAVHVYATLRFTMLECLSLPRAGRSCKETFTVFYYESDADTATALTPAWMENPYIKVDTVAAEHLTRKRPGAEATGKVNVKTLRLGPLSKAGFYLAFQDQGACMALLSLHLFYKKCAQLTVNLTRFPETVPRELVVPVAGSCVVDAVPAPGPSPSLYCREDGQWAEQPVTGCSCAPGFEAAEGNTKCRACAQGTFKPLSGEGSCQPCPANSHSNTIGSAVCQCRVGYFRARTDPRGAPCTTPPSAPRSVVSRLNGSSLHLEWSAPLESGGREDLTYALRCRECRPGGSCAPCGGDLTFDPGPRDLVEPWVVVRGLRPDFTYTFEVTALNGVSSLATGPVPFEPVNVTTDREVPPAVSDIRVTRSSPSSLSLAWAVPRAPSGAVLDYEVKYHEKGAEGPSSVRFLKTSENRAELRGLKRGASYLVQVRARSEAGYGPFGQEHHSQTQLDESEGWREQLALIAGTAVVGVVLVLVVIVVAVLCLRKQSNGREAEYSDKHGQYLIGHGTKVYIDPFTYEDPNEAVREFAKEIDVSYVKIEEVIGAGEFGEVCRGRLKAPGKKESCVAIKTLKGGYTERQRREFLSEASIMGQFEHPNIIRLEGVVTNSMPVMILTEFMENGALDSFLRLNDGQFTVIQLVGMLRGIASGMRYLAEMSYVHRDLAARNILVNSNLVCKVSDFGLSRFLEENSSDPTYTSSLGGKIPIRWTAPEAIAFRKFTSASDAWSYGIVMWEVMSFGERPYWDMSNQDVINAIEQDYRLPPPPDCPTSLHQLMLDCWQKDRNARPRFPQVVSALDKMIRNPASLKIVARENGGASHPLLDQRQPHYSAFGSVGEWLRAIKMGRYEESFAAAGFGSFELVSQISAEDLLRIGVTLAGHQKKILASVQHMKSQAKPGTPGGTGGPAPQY
# [13] = target: Receptor tyrosine-protein kinase erbB-4 (Homo sapiens) (UniProt Q15303); conditions: at 1 µM
# Chain of Receptor tyrosine-protein kinase erbB-4 (Homo sapiens) (Q15303 whole entry): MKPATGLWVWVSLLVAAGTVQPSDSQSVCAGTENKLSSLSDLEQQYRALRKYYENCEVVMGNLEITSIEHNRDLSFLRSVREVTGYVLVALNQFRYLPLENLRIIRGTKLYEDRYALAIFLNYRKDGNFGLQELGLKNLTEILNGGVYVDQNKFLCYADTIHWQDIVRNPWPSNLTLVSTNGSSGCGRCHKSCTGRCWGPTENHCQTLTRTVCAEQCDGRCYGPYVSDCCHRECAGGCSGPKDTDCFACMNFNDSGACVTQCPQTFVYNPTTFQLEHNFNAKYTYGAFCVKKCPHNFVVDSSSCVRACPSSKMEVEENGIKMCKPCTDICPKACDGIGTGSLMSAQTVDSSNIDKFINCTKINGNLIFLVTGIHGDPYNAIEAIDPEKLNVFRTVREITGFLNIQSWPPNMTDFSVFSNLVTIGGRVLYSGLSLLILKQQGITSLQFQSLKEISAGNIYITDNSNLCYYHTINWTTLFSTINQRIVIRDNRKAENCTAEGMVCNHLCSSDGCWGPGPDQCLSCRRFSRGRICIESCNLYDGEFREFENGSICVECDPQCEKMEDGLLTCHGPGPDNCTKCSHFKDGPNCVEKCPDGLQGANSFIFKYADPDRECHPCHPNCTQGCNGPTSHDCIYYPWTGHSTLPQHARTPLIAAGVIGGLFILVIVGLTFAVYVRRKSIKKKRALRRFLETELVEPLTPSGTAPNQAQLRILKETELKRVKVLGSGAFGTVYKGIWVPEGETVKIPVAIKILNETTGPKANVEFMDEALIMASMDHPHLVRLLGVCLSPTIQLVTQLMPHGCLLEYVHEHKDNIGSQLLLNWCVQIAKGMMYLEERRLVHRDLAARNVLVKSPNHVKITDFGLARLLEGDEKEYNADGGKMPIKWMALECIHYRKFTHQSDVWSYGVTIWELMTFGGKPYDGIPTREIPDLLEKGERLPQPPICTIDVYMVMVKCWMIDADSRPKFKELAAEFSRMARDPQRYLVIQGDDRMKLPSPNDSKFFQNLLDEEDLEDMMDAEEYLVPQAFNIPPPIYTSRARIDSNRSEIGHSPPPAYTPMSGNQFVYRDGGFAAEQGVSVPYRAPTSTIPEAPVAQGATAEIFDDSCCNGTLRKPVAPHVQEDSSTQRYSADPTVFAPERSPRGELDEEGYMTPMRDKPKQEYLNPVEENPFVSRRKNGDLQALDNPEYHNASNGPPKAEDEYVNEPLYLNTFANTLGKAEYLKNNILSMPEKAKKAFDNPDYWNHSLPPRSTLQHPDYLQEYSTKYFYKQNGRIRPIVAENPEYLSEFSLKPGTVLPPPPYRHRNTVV
# [14] = target: Receptor tyrosine-protein kinase erbB-4 (Homo sapiens) (UniProt Q15303); conditions: at 10 µM
# Chain of Ephrin type-A receptor 5 (Homo sapiens) (P54756 whole entry): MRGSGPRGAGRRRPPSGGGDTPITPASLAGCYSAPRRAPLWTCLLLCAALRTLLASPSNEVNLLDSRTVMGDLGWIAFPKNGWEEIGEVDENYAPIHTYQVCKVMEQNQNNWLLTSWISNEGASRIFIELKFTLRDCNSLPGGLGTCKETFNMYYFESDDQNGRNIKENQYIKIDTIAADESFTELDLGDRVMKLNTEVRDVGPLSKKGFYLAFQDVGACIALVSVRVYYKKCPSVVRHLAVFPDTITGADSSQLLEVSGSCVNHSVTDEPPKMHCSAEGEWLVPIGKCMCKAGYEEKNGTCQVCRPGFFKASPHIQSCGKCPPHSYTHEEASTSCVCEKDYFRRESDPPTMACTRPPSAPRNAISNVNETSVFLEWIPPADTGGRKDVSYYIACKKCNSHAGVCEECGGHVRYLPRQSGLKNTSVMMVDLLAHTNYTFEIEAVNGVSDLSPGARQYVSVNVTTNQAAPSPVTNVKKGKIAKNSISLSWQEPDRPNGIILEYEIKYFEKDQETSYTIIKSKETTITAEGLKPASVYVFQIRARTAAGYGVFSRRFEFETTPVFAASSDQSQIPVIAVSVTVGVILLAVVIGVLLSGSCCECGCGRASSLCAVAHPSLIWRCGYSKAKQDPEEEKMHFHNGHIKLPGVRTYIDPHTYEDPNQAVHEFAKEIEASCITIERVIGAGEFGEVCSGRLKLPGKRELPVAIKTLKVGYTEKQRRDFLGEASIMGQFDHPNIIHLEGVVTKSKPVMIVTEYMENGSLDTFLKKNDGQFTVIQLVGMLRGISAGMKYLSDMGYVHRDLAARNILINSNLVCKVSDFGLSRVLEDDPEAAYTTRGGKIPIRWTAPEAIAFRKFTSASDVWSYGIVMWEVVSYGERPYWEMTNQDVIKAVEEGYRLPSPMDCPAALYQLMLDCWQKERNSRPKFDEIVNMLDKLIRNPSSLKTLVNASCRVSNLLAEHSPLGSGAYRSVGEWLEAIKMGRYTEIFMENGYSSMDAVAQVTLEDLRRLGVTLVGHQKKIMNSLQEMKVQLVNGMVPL
# Chain of Ephrin type-A receptor 4 (Homo sapiens) (P54764 whole entry): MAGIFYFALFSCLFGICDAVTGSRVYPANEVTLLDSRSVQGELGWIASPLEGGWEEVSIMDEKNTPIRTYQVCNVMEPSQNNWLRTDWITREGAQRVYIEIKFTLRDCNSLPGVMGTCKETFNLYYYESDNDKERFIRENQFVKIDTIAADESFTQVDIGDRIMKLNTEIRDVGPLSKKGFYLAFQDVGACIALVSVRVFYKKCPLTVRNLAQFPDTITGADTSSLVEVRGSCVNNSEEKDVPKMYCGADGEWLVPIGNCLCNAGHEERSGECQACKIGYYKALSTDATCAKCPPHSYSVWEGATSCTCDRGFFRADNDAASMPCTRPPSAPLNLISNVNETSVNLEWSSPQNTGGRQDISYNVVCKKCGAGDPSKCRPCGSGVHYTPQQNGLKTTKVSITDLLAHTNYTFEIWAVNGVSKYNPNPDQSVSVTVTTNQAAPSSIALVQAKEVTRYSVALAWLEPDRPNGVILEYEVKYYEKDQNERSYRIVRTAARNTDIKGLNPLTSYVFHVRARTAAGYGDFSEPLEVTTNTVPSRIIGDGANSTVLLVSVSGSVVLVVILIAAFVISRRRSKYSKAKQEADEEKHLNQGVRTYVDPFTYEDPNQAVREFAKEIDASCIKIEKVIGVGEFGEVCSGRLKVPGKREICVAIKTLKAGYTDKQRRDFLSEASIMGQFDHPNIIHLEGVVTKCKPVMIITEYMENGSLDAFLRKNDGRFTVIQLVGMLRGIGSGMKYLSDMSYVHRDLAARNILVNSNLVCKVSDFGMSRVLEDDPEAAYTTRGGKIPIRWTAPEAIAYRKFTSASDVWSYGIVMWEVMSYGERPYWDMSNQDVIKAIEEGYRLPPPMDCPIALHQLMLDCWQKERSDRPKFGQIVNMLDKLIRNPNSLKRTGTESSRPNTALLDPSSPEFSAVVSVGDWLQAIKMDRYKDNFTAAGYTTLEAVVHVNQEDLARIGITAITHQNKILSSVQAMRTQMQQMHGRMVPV
smiles,measurement,setting,value
COc1ccc(CNC(=O)Nc2ncc([N+](=O)[O-])s2)cc1,residual activity,[1],100%
same,residual activity,[2],102%
same,residual activity,[3],114%
same,residual activity,[4],102%
same,residual activity,[5],80%
same,residual activity,[6],111%
same,residual activity,[7],80%
same,residual activity,[8],105%
same,residual activity,[9],117%
same,residual activity,[10],117% (inactive)
same,residual activity,[11],105%
same,residual activity,[12],78%
same,residual activity,[13],43%
same,residual activity,[14],33%
